Only a selection was taken, and hits are over-represented in it overall.
RBX1-CUL1 inh – inhibitors of human ROC1-CUL1 ubiquitin ligase activity | P62877+Q13616 | in vitro K48 di-Ub FRET, acceptor:donor ratio, 45 min | inhibition, % at 10 µM | 0.6% of 140,000 active; in the data active = inhibition above about 25%
A number is an active result; 0 = inactive.

SMILES | RBX1-CUL1 inh
O=C1CCCc2c1c1cccc3c1n2CCC3 | 0
COc1ccc(OC)c(NC(=O)c2c(NCc3ccc(C)o3)sc3c2CCCCC3)c1 | 30
COC1(O)C(=O)c2ccccc2C(=O)C1(O)OC (configuration not stated) | 83
COc1ccc2[nH]c3c(c2c1)CCNC3c1ccccc1Cl (configuration not stated) | 0
Cc1cc(C)c2c3c(sc2n1)C(c1ccccc1Cl)C(C#N)C(=N)O3 (configuration not stated) | 0
CC(=O)NCc1ccc(OC(C)=O)c(OC(C)=O)c1 | 0
Cc1ccc2cc(C3=CCC(=O)O3)ccc2c1 | 0
C=C(C)Cn1c(=S)[nH]c2sc3c(c2c1=O)CCCC3 | 0
COc1cc(/C=C2/SC(=O)N(Cc3ccc(F)cc3)C2=O)cc(I)c1OCC(=O)O | 98
Cc1noc(C)c1C(=O)Nc1sc2c(c1C(N)=O)CCCCCC2 | 0
CCOc1cc2occ(-c3ccccc3Cl)c(=S)c2cc1CC | 0
C=CCN1C(=O)/C(=C\c2cc(OC)c(OC)c(OC)c2)N=C1SCC(=O)NC1CCCCC1 | 0
CC(C)N1CC=C2C(C#N)C(=N)C(C#N)(C#N)C(c3c(F)cccc3Cl)C2C1 (configuration not stated) | 0
COc1ccccc1/C=C1/N=C(c2cccc(C)c2)N(c2ccccc2)C1=O | 0
O=C1/C(=C/c2ccc(Cl)cc2)COc2ccc3ccccc3c21 | 0
O=C1c2cccc3cccc(c23)C(=O)C1Sc1ccccc1 | 99.5
COc1ccc(COC(=O)C2C(C)=NC3=C(C(=O)CCC3)C2c2coc3ccc(C)cc3c2=O)cc1 (configuration not stated) | 0
CCOC(=O)c1c(-c2ccc(F)cc2)csc1NC(=O)CSc1nc2ccccc2c(=O)n1-c1ccccc1 | 0
O=C(CCCN1C(=O)/C(=C\c2cccc(Br)c2)SC1=S)NNC(=O)c1ccccc1O | 0
CC(C)C1=NN2C(=N)/C(=C/c3ccc(-c4cc(Cl)cc(Cl)c4)o3)C(=O)N=C2S1 | 0
CC(=O)Oc1ccc(OC(C)=O)c2c1C(=O)C=CC2=O | 99.4
CCCCCCCCCCOc1ccc(N=CC=Nc2ccc(OCCCCCCCCCC)cc2)cc1 | 0
CCSc1cnn(-c2ccccc2)c(=O)c1SCC | 0
O=C(NNc1ccc([N+](=O)[O-])cc1[N+](=O)[O-])c1cccc2ccccc12 | 0
Cc1cccc2c(C(=O)N(C)C)cc(-c3cnn(Cc4ccccc4)c3)nc12 | 0
SMILES | RBX1-CUL1 inh
Cc1nc2ccccc2n(Cc2ccccc2)c1=O | 0
C=CCN=C(N)SCc1nc2ccccc2c(=O)[nH]1 | 36
O=C1NC(=S)N(c2ccccc2)C(=O)/C1=C\c1ccc(-c2ccc(F)cc2)o1 | 0
N#Cc1cc(Sc2ccc3ccccc3c2)ccc1N | 0
COc1cccc(/C=C2\SC(=Nc3cccc(Cl)c3C)NC2=O)c1OCC(=O)O | 0
CC(=O)Oc1ccc2occ(C(=O)c3ccccc3)c2c1 | 0
CC1(Nc2ccccc2)C(=O)c2ccccc2C1=O | 0
Cc1ccc(N2NC(=O)/C(=C/c3ccc(-c4ccc(S(=O)(=O)Nc5nccs5)cc4)o3)C2=O)cc1C | 84.8
COc1ccc(/C=C2/C(=O)NC(=S)N(c3ccccc3)C2=O)cc1C(=O)O | 0
O=C1NN(c2ccc(F)c(Cl)c2)C(=O)/C1=C/c1ccc(-c2cccc(Cl)c2)o1 | 0
COc1ccccc1NC(=O)c1c(NCc2ccc(C)o2)sc2c1CCCCC2 | 0
Cc1ccc2c(c1)-c1c(c(C(=O)N3CCN(c4cc(C)ccc4C)CC3)nn1C)CS2 | 44
Cc1ccc(-n2c(SCC(N)=O)nnc2-c2ccc(Cl)cc2)cc1 | 0
O=C1c2cc(Cl)ccc2OCC1Br (configuration not stated) | 0
CCOc1ccc(N=C2NC(=O)/C(=C/c3cc(Br)c(OC)c(OC)c3)S2)cc1 | 0
CC(=O)Oc1ccccc1C(=O)Oc1ccccc1 | 0
C=CCn1c(CNc2cccc3ccccc23)nnc1SCC(=O)N/N=C/c1ccc(OC)cc1OC | 0
O=C(O)Cn1cc(/C=C2\SC(=Nc3ccccc3)N(c3ccccc3)C2=O)c2ccccc21 | 97
NN1C(=O)/C(=C\c2ccc(O)cc2)SC1=S | 0
CN(Cc1ccccn1)C(=O)c1coc(COc2ccc(F)cc2Cl)n1 | 0
COc1cccc(CCC(=O)N2CCc3c(cnc(C)c3CNS(=O)(=O)c3cccs3)C2)c1 | 0
CC(CO)(CO)NS(=O)(=O)c1ccc2ccccc2c1 | 0
COc1ccccc1OCc1ccc(C(=O)NCc2ccccc2F)cc1 | 0
CCOC(=O)c1c(-c2ccccc2)csc1NC(=O)CSc1cc(C)c2ccccc2n1 | 0
Cc1ccc2nsnc2c1S(=O)(=O)Nc1ccccc1Br | 0
CC(=O)Cc1ccccc1/C=C1\OC(=O)c2ccccc21 | 0
CCOc1ccc(OCC)c(N2C(=O)NC(=O)/C(=C\c3ccc(Br)o3)C2=O)c1 | 76.0
Cc1cc(C=C2C(=O)c3ccccc3C2=O)ccc1N1CCCC1 | 0
